From PubChem
KLF5 inhibitor – KLF5 expression inhibitors, primary screen, DLD-1 cells, luminescence; DLD-1 KLF5 promoter-luciferase reporter; inhibition, % at 5 µM; actives 0.23% (n = 290,000); AID 1700, 2009;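 active = inhibition above a per-plate limit of that plate's mean compound inhibition plus 3 SD, cut at about 60% in these data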;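 note: higher means less KLF5 promoter-driven luciferase light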
APP transl inh – inhibitors of APP translation via 5'UTR reporter, primary screen, APP 5'UTR luciferase, SH-SY5Y cells; SH-SY5Y APP 5'UTR-luciferase reporter, luminescence; inhibition, % at 2 µM; actives 0.82% (n = 190,000); AID 1285, 2008;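 active = inhibition above a set limit, derived from the sample mean plus 3 SD, cut at about 45% in these data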
IEC-6 cytotox – cytotoxicity in IEC-6 intestinal epithelial cells, primary screen, cytotoxicity control for KLF5 inhibitor project, cell-based, luminescence | IEC-6 cytotoxicity, luminescence viability | inhibition, % at 5 µM | actives 0.78% (n = 290,000) | AID 1825, 2009
Ba/F3 V617F tox – reduced viability of JAK2V617F-dependent Ba/F3 cells, primary screen, JAK2V617F inhibitor project, cell-based, Ba/F3 EpoR-JAK2V617F, luminescence. ATP luminescence. inhibition, % at 5.6 µM. actives 1.1% (n = 220,000);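 active = inhibition above the campaign mean plus 3 SD over all tested compounds, cut at about 24% in these data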;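 note: cytokine-independent growth of Ba/F3 cells driven by EpoR plus mutant JAK2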
BaF3 tox – parental Ba/F3 cell viability inhibition, counter-screen for JAK2V617F inhibitor project, murine pro-B, CellTiter-Glo luminescence | CellTiter-Glo ATP luminescence | inhibition, % at 5.6 µM | actives 1.1% (n = 220,000);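 active = inhibition above a per-campaign cutoff, the mean inhibition of all tested compounds plus 3 SD, cut at about 27% in these data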
IEC-6 tox confirm – cytotoxic compounds in IEC-6 epithelial cells, confirmation, cytotoxicity control, cell-based, luminescence; shares compounds with IEC-6 cytotox; IEC-6 rat intestinal epithelial viability; inhibition, % at 5 µM; actives 63% (n = 1,900); AID 1907, 2009
Of the large screens only hits and unclear results are named; the others gave an inactive call (follow-up assays come after a bar, where shown). This is a sample that favours compounds with a hit; in the whole collection about 1.9% have one here. Cut-off read from the data, not from the text of the source, unless noted: active = inhibition above about 22%; inactive = the rest.

CC(=O)c1ccc(Nc2cc(C)nc3ccccc23)cc1	IEC-6 cytotox 38.3 | IEC-6 tox confirm 34.8
COC(=O)c1c(NC(=O)CSc2nnnn2-c2ccccc2)sc2c1CCC(C)C2 (centres undefined)	none
CN1/C(=C\C(=O)Nc2ccc(Cl)cc2)C(C)(C)c2ccccc21	none
COc1ccc(-n2c(=S)[nH]c3cc(C(=O)Nc4ccc(F)cc4)ccc3c2=O)c(OC)c1	IEC-6 cytotox 32 (no result: APP transl inh, Ba/F3 V617F tox, BaF3 tox) | IEC-6 tox confirm inactive
COC(=O)[C@@]1(Cc2ccc(OC)cc2)[C@@H]2C(=CC(=O)[C@H]2CC(=O)C(=O)N(C)C)CN1C(=O)c1ccccc1	none
Cc1ccsc1C(=O)NCCc1c[nH]c2ccccc12	none (no result: APP transl inh, Ba/F3 V617F tox, BaF3 tox)
COc1ccc(NS(=O)(=O)c2cc(Br)cc3c2N(C(C)=O)CC3)cc1	IEC-6 cytotox 38 (no result: APP transl inh, Ba/F3 V617F tox, BaF3 tox) | IEC-6 tox confirm 33
CN(Cc1ccccc1)C1=CC(=[N+]2CCCC2)CC(C)(C)C1	IEC-6 cytotox 31, Ba/F3 V617F tox 94, BaF3 tox 73 (no result: APP transl inh) | IEC-6 tox confirm 28
CCOc1ccc(S(=O)(=O)NCc2ccncc2)cc1NC(=O)c1ccccc1F	none (no result: APP transl inh, Ba/F3 V617F tox, BaF3 tox)
CCOC(=O)N1CCC(N2CCCC(C(=O)c3cc(F)ccc3OC)C2)CC1 (centres undefined)	none
N#CC(C#N)=C(N)CSc1cccc[n+]1[O-]	IEC-6 cytotox 24 | IEC-6 tox confirm inactive
CCOc1ccc(C(C)=O)cc1N1C(=O)C2C3C=CC(O3)C2C1=O (centres undefined)	IEC-6 cytotox 22, BaF3 tox 28 | IEC-6 tox confirm inactive
CC1CCC(=NNc2ccc(C(F)(F)F)cc2[N+](=O)[O-])CC1 (centres undefined)	none
CCOc1cc(/C=C(/NC(C)=O)C(=O)O)cc(Cl)c1OCc1ccc(Br)cc1	IEC-6 cytotox 26 (no result: APP transl inh) | IEC-6 tox confirm inactive
C/C(=N\NC(=S)NCc1ccccc1)c1ccc2ccccc2c1	none
COc1ccc(OC)c(NC(=S)N2CCN(c3ccccn3)CC2)c1	none
Cc1ccc(Nc2nc3ccccc3n3cnnc23)c(Cl)c1	none (no result: APP transl inh, Ba/F3 V617F tox, BaF3 tox)
Clc1ccc(C2=Nn3c(nnc3-c3n[nH]c4c3CCC4)SC2)cc1	APP transl inh 89, IEC-6 cytotox 32, Ba/F3 V617F tox 55, BaF3 tox 50 | IEC-6 tox confirm 50
COc1cc2c(cc1OC)-c1c(OC)c(OC)cc3ccnc(c13)C2=O	IEC-6 cytotox 28.6, Ba/F3 V617F tox 46.9, BaF3 tox 39.3 | IEC-6 tox confirm 24.5
O=S(=O)(c1cccs1)N1CCN(c2ccc(Cl)cc2)CC1	none (no result: APP transl inh, Ba/F3 V617F tox, BaF3 tox)
O=C(CSc1cccc[n+]1[O-])c1cc2ccccc2o1	IEC-6 cytotox 25 | IEC-6 tox confirm inactive
CCOc1ccccc1-c1noc(CCCC(=O)NC2CCCCC2)n1	none (no result: APP transl inh, Ba/F3 V617F tox, BaF3 tox)
O=C(CSc1nnc(-c2ccccc2)n1Cc1ccccc1)N1CCOCC1	none
Cc1cc(=O)n2c(n1)OC(CO)C2 (centres undefined)	none
C=CCSc1nsc(NC(=O)Nc2ccc(F)cc2)n1	IEC-6 cytotox 32 (no result: APP transl inh, Ba/F3 V617F tox, BaF3 tox) | IEC-6 tox confirm 48
O=C(CSc1nc(O)cc(=O)[nH]1)N1CCCc2ccccc21	none
O=c1cc(CSc2ccc(Cl)cc2)nc(-c2ccccc2)[nH]1	none
CCCN(CCC)CCNC(=O)c1cc2c(-c3ccc(Cl)cc3)nn(C)c2s1	IEC-6 cytotox 21.9 (no result: APP transl inh, Ba/F3 V617F tox, BaF3 tox) | IEC-6 tox confirm inactive
Cc1cc2nc(C3CCN(Cc4nnnn4Cc4cccs4)CC3)[nH]c2cc1C	IEC-6 cytotox 46 | IEC-6 tox confirm 34
CC(C)c1ccc(CNc2ccc3c(c2)ncn3C)cc1	none (no result: APP transl inh, Ba/F3 V617F tox, BaF3 tox)
CC1NC(C)(C)Cc2c1ccc1ccccc21 (centres undefined)	none
COC(=O)c1ccc(Nc2cc(C)nc3ccc(C)cc23)cc1	IEC-6 cytotox 26.1 (no result: APP transl inh) | IEC-6 tox confirm 27.0
COc1ccc(-c2cn(-c3ccc(OC)cc3)c3[n+]2-c2ccccc2CC3)cc1	IEC-6 cytotox 24.7, Ba/F3 V617F tox 94.7, BaF3 tox 77.0 | IEC-6 tox confirm 26.4
CC1(C)CC(=O)C2=C(C1)OC(c1cccs1)C(C#N)=C2N (centres undefined)	none
COc1ccc(CCn2c(N)c(C(=O)NCc3ccco3)c3nc4ccccc4nc32)cc1OC	none
CN1/C(=C\C(=O)CSc2cccc[n+]2[O-])C(C)(C)c2ccccc21	IEC-6 cytotox 103.9 | IEC-6 tox confirm inactive
O=C(NNc1ccccc1F)c1ccccc1	IEC-6 cytotox 25.5 (no result: APP transl inh) | IEC-6 tox confirm inactive
COc1ccc(N2CC(C(=O)N/N=C/c3ccc([N+](=O)[O-])cc3)CC2=O)cc1 (centres undefined)	none
CCOc1ccc(NC(=S)Nc2cccc3ccccc23)cc1	none (no result: APP transl inh, Ba/F3 V617F tox, BaF3 tox)
COC(=O)Nc1ccc(S(=O)(=O)N2CCCc3cccc(O)c32)cc1	none
CCOc1ccc(N=Nc2c(C)[nH]n(-c3ccccc3)c2=O)cc1	none (no result: APP transl inh, Ba/F3 V617F tox, BaF3 tox)
CCC(=O)NC(c1ccc(Cl)cc1Cl)c1ccc2cccnc2c1O (centres undefined)	KLF5 inhibitor 86, IEC-6 cytotox 26 (no result: APP transl inh, Ba/F3 V617F tox, BaF3 tox) | IEC-6 tox confirm 70
COc1ccc(C(=O)Nc2cccc3c2CCCC3)cc1	IEC-6 cytotox 23.9 (no result: APP transl inh, Ba/F3 V617F tox, BaF3 tox) | IEC-6 tox confirm inactive
COc1ccccc1NC(=O)C(C/C=C(\C)Cl)C(C)=O (centres undefined)	none
O=[N+]([O-])c1ccc(Cc2nnc(-c3ccc(F)cc3)o2)cc1	none
c1ccc2c(-c3csc(-c4ccncc4)n3)c[nH]c2c1	IEC-6 cytotox 82 | IEC-6 tox confirm 93
COc1ccc2[nH]c3c(N4CCc5ccccc5C4)ncnc3c2c1	IEC-6 cytotox 77, Ba/F3 V617F tox 76, BaF3 tox 78 (no result: APP transl inh) | IEC-6 tox confirm 66
CC(=O)Nc1ccc(NC(=O)c2cc(C)nn2-c2ccccc2)cc1	none
N=C(N)N=Nc1c(O)[nH]c2ccc(Br)cc12	none
NS(=O)(=O)c1ccc(CNC(=O)c2cc(=O)c3cc(Cl)ccc3o2)cc1	IEC-6 cytotox 101 (no result: APP transl inh, Ba/F3 V617F tox, BaF3 tox) | IEC-6 tox confirm inactive
COc1nn(-c2ccccc2)c(=O)c(Cl)c1Cl	IEC-6 cytotox 100 (no result: APP transl inh, Ba/F3 V617F tox, BaF3 tox) | IEC-6 tox confirm 23
COc1cc(-c2n[nH]c(=S)n2C(C)c2ccccc2)cc(OC)c1OC (centres undefined)	none (no result: APP transl inh, Ba/F3 V617F tox, BaF3 tox)
O=C(NC(Cc1ccccc1)C(=O)O)/C(=C\c1ccccc1F)NC(=O)c1ccccc1 (centres undefined)	none
O=C1C(Cl)=C(Nc2ccc(O)cc2)C(=O)c2ccccc21	IEC-6 cytotox 102, Ba/F3 V617F tox 39, BaF3 tox 59 (no result: APP transl inh) | IEC-6 tox confirm 56
COc1ccc(C(=O)c2ccc(OC)cc2OC)cc1	IEC-6 cytotox 25 (no result: APP transl inh) | IEC-6 tox confirm inactive
